PLCb3 inh – human PLC-beta3 inhibitors, primary screen, biochemical, fluorescence; 1-phosphatidylinositol 4,5-bisphosphate phosphodiesterase beta-3 (Homo sapiens), Q01970; Purified PLC-beta3, fluorogenic substrate; inhibition, % at 12.2 µM; actives 0.18% (n = 370,000); AID 720704, 2013; in the data active = inhibition above about 11%;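 also: 0% = median of compound wells on plate and 100% = full blocker control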
Rce1 inh – yeast Rce1p protease inhibitors, primary screen, biochemical, fluorescence, cell-free homogeneous | yeast membranes, quenched prenylated peptide cleavage fluorescence | calls only | actives 0.27% (n = 290,000) | CAAX prenyl protease 2 (Saccharomyces cerevisiae (strain ATCC 204508 / S288c)), Q03530;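 active = fall in fluorescence gain of 50% or more versus controls, with final raw signal at or below 3038400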;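 also: plate controls were neutral control wells for no effect and wells lacking membranes for full effect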
PLCg1 inh – PLC-gamma1 enzyme inhibitors, primary screen, biochemical, fluorescence, purified enzyme. 1-phosphatidylinositol 4,5-bisphosphate phosphodiesterase gamma-1 (Homo sapiens), P19174. fluorogenic substrate. inhibition, % at 12.2 µM. actives 0.84% (n = 370,000); in the data active = inhibition above about 9.5%
PfM18AAP inh – PfM18AAP inhibitors, malaria aminopeptidase, primary screen, biochemical, QFRET, recombinant enzyme. M18 aspartyl aminopeptidase (Plasmodium falciparum 3D7). actives 1.2% (n = 290,000). H-Glu-NHMec fluorogenic cleavage. inhibition, % at 7.35 µM;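 active = inhibition above the campaign mean inhibition over all tested compounds plus 3 SD, cut at about 28% in these data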;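 also: 0% = plate median of test compound wells and 100% = 2 mM ZnCl2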
GC-B act – human GC-B receptor activators, primary screen, HEK293 GC-B cells, cGMP TR-FRET, EC30 CNP; actives 0.11% (n = 370,000); 0% at EC30 CNP, 100% saturating CNP; AID 1920062, 2024; activation, % at 10 µM; Atrial natriuretic peptide receptor 2 (Homo sapiens), P20594;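 active = activation at 10 µM reaching about 35% in either raw or pattern-adjusted values, limit read from the data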
GC-A act – GC-A stimulated cGMP production enhancers – HEK293 GC-A cells, cGMP TR-FRET, EC30 ANP, primary screen; 0% at EC30 ANP, 100% saturating ANP; actives 0.14% (n = 370,000); activation, % at 10 µM; in the data active = activation above about 40%
Numbers without * were called inactive; i = inactive; / = not tested or not shown; + = active, no number. Only some compounds are listed: those with a hit (about 2.2% of all), similar ones and a draw of the others.

SMILES	PLCb3 inh	Rce1 inh	PLCg1 inh	PfM18AAP inh	GC-B act	GC-A act
CCC(CO)N=CC1=C(O)CC(C)(C)CC1=O (stereo not given)	9	i	1	5	6	-1
CC(C)=NN/C(N)=N/C(=S)Nc1ccc(C)cc1	5	i	3	29*	5	1
COC(=O)c1cc(-c2cc(Cl)ccc2OC)c(=O)n2c1CCC2	-4	/	-1	/	1	2
O=C1C=C(c2c(O)ccc3ccccc23)c2ccccc2C1=O	-16	/	-7	/	49*	44*
CC1CCN(C(=O)CSc2ccc(-c3cccc([N+](=O)[O-])c3)nn2)CC1	-3	i	3	-6	3	9
N/C(=N\OC(=O)c1ccc2c(c1)OCO2)c1ccc(Cl)cc1	6	i	4	1	2	2
COC(=O)N/N=C/c1cn(Cc2ccccc2Cl)c2ccccc12	1	+	3	-5	-4	13
COc1ccc(C(=O)NC(=S)Nc2ccc(NC(=O)c3ccco3)cc2)cc1[N+](=O)[O-]	3	i	2	-5	-3	-1
COc1ccc(NC(=O)N(C)[C@H]2C[C@H]3c4[nH]c5c(-c6cccc(C)c6)cccc5c4CCN3C(=O)[C@H]2[C@H](C)O)cc1	-95	/	-74	/	-6	-7
COC(=O)c1c(NC(=O)C(C)C)sc(C(=O)N2CCOCC2)c1C	-9	i	-4	31*	-1	0
N#CC(C#SN)=C1CCCCC1	-9	i	-6	30*	2	4
Cn1c(=O)c2c(nc(NCc3ccccc3)n2Cc2ccc(F)cc2)n(C)c1=O	/	/	/	-4	/	/
Cc1cccc[n+]1CC(=O)/C=C1\N(C)c2ccccc2C1(C)C	3	i	2	-1	-2	1
O=C(CCO)c1ccc(O)cc1	5	i	1	56*	0	3
Cc1nc2ccc(NC(=O)c3ccccc3)cc2s1	-10	i	-3	-3	-4	1
CC(=O)OCCn1c(=O)c2cc3c(=O)n(CCOC(C)=O)c(=O)c3cc2c1=O	4	i	9.9*	-1	0	3
CN(Cc1ccccc1)C(=O)COC(=O)COc1ccc(Cl)cc1	-1	/	4	/	-1	-7
C#CCOCCOCCOCCNc1nc(N2CCOCC2)nc(N2CCN(C(=O)[C@H]([C@@H](C)CC)n3cc(CCCN=C(N)N)nn3)CC2)n1	2	i	10*	-4	-7	3
Nc1nc2n[nH]nc2c(=O)[nH]1	9	+	3	/	7	0
Cc1cccc(-c2cc3nc(-c4ccccc4)cc(N4CCC5(CC4)OCCO5)n3n2)c1	i	+	i	-5	-5	0
CCOC(=O)N1CCN(C(=O)c2ccc(N(Cc3ccc(Cl)cc3)S(C)(=O)=O)cc2)CC1	-3	i	1	-11	-4	0
Nc1c(NCc2ccccc2)c2ccccc2oc1=O	0	i	-2	30*	4	8
COc1ccccc1Oc1ccc2c(c1)C(=O)N(c1cccc(O)c1)C2=O	-2	i	0	31*	-2	5
COc1cccc(CNc2ncnc3ccc(-c4c(C)noc4C)cc23)c1	1	/	-1	/	56*	51*
C[C@@H]1ON(C)[C@H]2C[C@H]3c4cc(N5CCCCC5)ccc4CCN3C[C@@H]12	-2	/	-2	/	4	0

High-throughput results: PubChem BioAssay, several laboratories
